The structures appear in SMILES notation. Records with an inconclusive call do not appear. Active and inactive are the calls of the source. Calls come from the whole dose curve; as a rule, active = well fitted curve in the direction sought with a large enough effect; inconclusive = small, poorly fitted or top-dose-only effect, or another doubt; inactive = no such curve, though single readings can be large; an effect the other way counts as inactive or inconclusive.

Drawing on PubChem BioAssay (NCATS), this text covers Potency for 17 compounds.

The nature of assay [1]: qHTS of pediatric cancer cell lines to identify multiple opportunities for drug repurposing: Primary screen for LAN-5 cells (AID 1347100). Put shortly: (§1)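 Cells (500-1,000/well) rested 5 h, then received compounds for 48 h; metabolically active cells were measured by CellTiter-Glo luminescence. Final concentrations spanned up to 46 µM (MIPE, 11-point) or 0.59 nM-46 µM (NPC, 8-point) in primary screens, 11-point in follow-ups.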
For orientation: In qHTS, concentration-response curves come from the screen itself.

A short description of assay [2]: qHTS of pediatric cancer cell lines to identify multiple opportunities for drug repurposing: Primary screen for BT-12 cells (AID 1347101). Note: nearly all actives have a fitted effect of over 25% in size. The method in brief: as §1
Assay [3] in a line: qHTS of pediatric cancer cell lines to identify multiple opportunities for drug repurposing: Primary screen for Rh18 cells (AID 1347102). Note: nearly all actives have a fitted effect of over 65% in size. The method in brief: as §1
The nature of assay [4]: qHTS of pediatric cancer cell lines to identify multiple opportunities for drug repurposing: Primary screen for OHS-50 cells (AID 1347103). Note: nearly all actives have a fitted effect of over 40% in size. Put shortly:
as §1

The nature of assay [5]: qHTS of pediatric cancer cell lines to identify multiple opportunities for drug repurposing: Primary screen for RD cells (AID 1347104). Note: nearly all actives have a fitted effect of over 55% in size. Put shortly: (§2)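 Cells seeded at 500-1,000 cells/well in growth media, rested 5 hours at 37 degrees C, 5% CO2, then dosed; MIPE compounds at 11-point (from 0.78 nM) and NPC at 8-point (from 0.59 nM) final concentrations. Viability by CellTiter-Glo luminescence after 48 hours.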

Assay [6] in a line: qHTS of pediatric cancer cell lines to identify multiple opportunities for drug repurposing: Primary screen for MG 63 (6-TG R) cells (AID 1347105). Note: nearly all actives have a fitted effect of over 50% in size. The method in brief:
as §2

Assay [7] can be described thus: qHTS of pediatric cancer cell lines to identify multiple opportunities for drug repurposing: Primary screen for Rh30 cells (AID 1347107). Note: nearly all actives have a fitted effect of over 75% in size. Put shortly:
as §1

The nature of assay [8]: qHTS of pediatric cancer cell lines to identify multiple opportunities for drug repurposing: Primary screen for Rh41 cells (AID 1347108). Note: nearly all actives have a fitted effect of over 70% in size. Put shortly: as §2
Assay [9] can be described thus: qHTS of pediatric cancer cell lines to identify multiple opportunities for drug repurposing: Confirmatory screen for NB1643 cells (AID 1347109). Note: nearly all actives have a fitted effect of over 45% in size. Put shortly: as §1
Assay [10] can be described thus: qHTS of pediatric cancer cell lines to identify multiple opportunities for drug repurposing: Confirmatory screen for A673 cells (AID 1347110).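 Note: cells exposed to compound for 48 h before the viability read; nearly all actives have a fitted effect of over 65% in size.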 The method in brief: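 Cells plated at 500-1,000/well were treated five hours later with multi-point dilutions up to 46 µM final. After two days, CellTiter-Glo was added and luminescence read.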
A short description of assay [11]: qHTS of pediatric cancer cell lines to identify multiple opportunities for drug repurposing: Confirmatory screen for SK-N-MC cells (AID 1347111).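 Note: cells exposed to compound for 48 h before the readout; nearly all actives have a fitted effect of over 70% in size.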 Put shortly:
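Seed 500-1,000 cells/well; rest 5 h at 37 degrees C. Pin-transfer compounds, 11-point titration. Incubate 48 h. Add CellTiter-Glo, 15 min RT, read luminescence.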

The nature of assay [12]: qHTS of pediatric cancer cell lines to identify multiple opportunities for drug repurposing: Confirmatory screen for BT-12 cells (AID 1347112). Note: nearly all actives have a fitted effect of over 55% in size. Put shortly: as §1
A short description of assay [13]: qHTS of pediatric cancer cell lines to identify multiple opportunities for drug repurposing: Confirmatory screen for LAN-5 cells (AID 1347113). Note: nearly all actives have a fitted effect of over 65% in size. Put shortly:
as §1

Assay [14] is described as follows: qHTS of pediatric cancer cell lines to identify multiple opportunities for drug repurposing: Confirmatory screen for DAOY cells (AID 1347114). Note: nearly all actives have a fitted effect of over 65% in size. Put shortly: (§3)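 Viability measured as metabolically active cells via CellTiter-Glo luminescence following 48 hours of compound exposure, 11-point dilutions in confirmatory testing. 500-1,000 cells/well plated 5 hours before dosing; controls were DMSO and 2.3 µM bortezomib.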

Assay [15] can be described thus: qHTS of pediatric cancer cell lines to identify multiple opportunities for drug repurposing: Confirmatory screen for SJ-GBM2 cells (AID 1347116). Note: nearly all actives have a fitted effect of over 60% in size. Put shortly:
as §3

Assay [16] is described as follows: qHTS of pediatric cancer cell lines to identify multiple opportunities for drug repurposing: Confirmatory screen for BT-37 cells (AID 1347117). Note: nearly all actives have a fitted effect of over 55% in size. The method in brief:
as §1

Assay [17] can be described thus: qHTS of pediatric cancer cell lines to identify multiple opportunities for drug repurposing: Confirmatory screen for TC32 cells (AID 1347118). The method in brief:
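Luminescent CellTiter-Glo read-out of metabolically active TC32 cells after 48 h compound exposure. Primary: MIPE 11-point, 0.78 nM–46 µM; NPC 8-point, 0.59 nM–46 µM. Confirmatory: 11-point dilutions.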

Assay [18] can be described thus: qHTS of pediatric cancer cell lines to identify multiple opportunities for drug repurposing: Confirmatory screen for control Hh wild type fibroblast cells (AID 1347121). Note: nearly all actives have a fitted effect of over 70% in size. Put shortly: as §1
Assay [19] is described as follows: qHTS of pediatric cancer cell lines to identify multiple opportunities for drug repurposing: Confirmatory screen for U-2 OS cells (AID 1347122). Note: nearly all actives have a fitted effect of over 65% in size. Put shortly:
as §1

Assay [20] is described as follows: qHTS of pediatric cancer cell lines to identify multiple opportunities for drug repurposing: Primary screen for control Hh wild type fibroblast cells (AID 1347106). Note: nearly all actives have a fitted effect of over 55% in size. Put shortly: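 Viability after 48 h compound treatment at 37C, 500-1,000 cells/well, read as ATP luminescence with CellTiter-Glo. Primary screens used 11-point (MIPE, 0.78 nM-46 µM) or 8-point (NPC, 0.59 nM-46 µM) final concentrations; follow-up screens used 11-point dilutions.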
Potency is the fitted concentration of half-maximal effect.

Regarding `NS(=O)(=O)c1cccc2c1C(=O)c1cccc(O)c1C2=O`, the Potency in assay [1] was 1050 nM (active); in [2], 273 nM (active); in [3], 743 nM (active); in assay [4], 769 nM (active); in [5] it was 526 nM (active); in assay [6], 2350 nM (active). For the same compound, the Potency in assay [7] is 2350 nM (active); in [8], 935 nM (active); in assay [9], 2930 nM (active); in assay [10], 2330 nM (active); in assay [11] it was 2930 nM (active); in assay [12], 1040 nM (active). Moreover, the Potency is 1850 nM (active) in assay [13]; 2330 nM (active) in assay [14]; 4140 nM (active) in assay [15]; 737 nM (active) in assay [16]; 827 nM (active) in assay [17]; 2930 nM (active) in assay [18]. For the same compound, the Potency in assay [19] was 1040 nM (active).

`CC#CCn1c(N2CCC[C@@H](N)C2)nc2c1c(=O)n(Cc1nc(C)c3ccccc3n1)c(=O)n2C`: the Potency entry in [1], in assay [2], in [3], in assay [4], in assay [6] and in assay [20] was “inactive” in each case.

On to `O=C(O)c1cc(O)c2c(c1)C(=O)c1cccc(O)c1C2=O`, for which the Potency entry in [1], in assay [2], in [3], in [4], in assay [5] and in assay [20] was “inactive” throughout.

With `CCOC(=O)C1=C(N)Oc2ccc(Br)cc2C1C(C#N)C(=O)OCC` (centres undefined), the Potency is 16600 nM (active) in assay [1] and 29600 nM (active) in assay [5]. Also, the Potency result in assay [2], in [4], in [6], in assay [20] and in assay [7] was “inactive” each time.

Consider `CC(C)C(C)C=CC(C)C1CCC2C3=CC=C4CC(O)CCC4(C)C3CCC21C` (centres undefined), for which the Potency entry in [1], in assay [2], in [4], in [5], in [6] and in assay [20] was “inactive” each time. Besides, the Potency entry in assay [7] is “inactive”.

In the case of `CCCCC1C(=O)N(c2ccccc2)N(c2ccccc2)C1=O`, the Potency result in assay [1], in [2], in assay [3], in [4], in assay [5] and in [20] was “inactive” in each case. Moreover, the Potency entry in [7] and in [8] was “inactive” throughout.

For `CC(C(=O)O)c1ccc(-c2ccccc2)c(F)c1` (centres undefined), the Potency result in assay [1], in assay [2], in assay [3] and in assay [6] was “inactive” in each case.

For `Cc1nnc(C(C)C)n1C1C[C@H]2CC[C@@H](C1)N2CC[C@H](NC(=O)C1CCC(F)(F)CC1)c1ccccc1` (some centres undefined), the Potency result in assay [1], in [2], in assay [3], in assay [4], in [6] and in assay [20] was “inactive” throughout. For the same compound, the Potency entry in assay [7], in [10], in [14] and in [19] was “inactive” each time. Besides, the Potency in [9] is 7370 nM (active); in assay [11], 7370 nM (active); in assay [15], 10400 nM (active).

Take `O=c1cc(-c2cccc3c2Sc2ccccc2S3)oc(N2CCOCC2)c1`: the Potency result in assay [1], in assay [2], in assay [3], in [20] and in assay [7] was “inactive” throughout.

On to `COc1cccc(-c2cc(=O)c3ccccc3o2)c1N`, for which the Potency result in assay [1], in assay [2], in [3], in assay [4], in [20] and in [7] was “inactive” throughout. Further, the Potency result in assay [9], in assay [12], in [14], in assay [16], in assay [18] and in assay [19] was “inactive” in each case. Also, the Potency in assay [5] was 13200 nM (active); in assay [17], 20800 nM (active).

On to `CC(C)(C(=O)NCC(F)(F)C(F)(F)F)C(=O)N[C@@H]1C(=O)Nc2ccccc2-c2ccccc21`, for which the Potency in assay [1] is 662 nM (active); in [2], 1090 nM (active); in [4], 1530 nM (active). Further, the Potency result in [3], in assay [6], in assay [20], in assay [9], in assay [10] and in [12] was “inactive” throughout. Further, the Potency result in assay [13], in [14], in assay [15], in assay [18] and in assay [19] was “inactive” in each case.

With `CCCCCCCCCCCC1=C(O)C(=O)C=C(O)C1=O`, the Potency in assay [1] was 16.6 nM (active); in [2], 43.2 nM (active); in assay [4], 19.3 nM (active); in assay [6], 2960 nM (active); in assay [8] it was 4690 nM (active); in assay [11], 16500 nM (active). The Potency in [17] is 10400 nM (active). The Potency entry in assay [3], in [20], in assay [7], in assay [9], in assay [12] and in assay [14] was “inactive” each time. Besides, the Potency entry in [15], in assay [16] and in [18] was “inactive” each time.

With `CC(C)n1nc(-c2ccc3oc(N)nc3c2)c2c(N)ncnc21`, the Potency is 18700 nM (active) in [1]; 306 nM (active) in assay [2]; 235 nM (active) in assay [3]; 1.2 nM (active) in [4]; 29.6 nM (active) in assay [5]; 0.7 nM (active) in [6]. In addition, the Potency is 11800 nM (active) in assay [7]; 23.5 nM (active) in [8]; 147 nM (active) in assay [10]; 73.7 nM (active) in assay [11]; 117 nM (active) in assay [12]; 131 nM (active) in assay [13]. Besides, the Potency is 5850 nM (active) in [14]; 165 nM (active) in [15]; 36.9 nM (active) in assay [16]; 46.5 nM (active) in assay [17]; 92.8 nM (active) in assay [19].

In the case of `COc1cccc2c1CCCC2CCCN1CCN(C2CCCCC2)CC1` (centres undefined), the Potency in [1] was 26400 nM (active); in assay [2], 24300 nM (active); in [4], 19300 nM (active); in assay [5], 26400 nM (active). Besides, the Potency entry in assay [6] and in assay [20] was “inactive” in each case.

Regarding `O=C1C(Cl)=C(NCCN2CCOCC2)C(=O)c2ncccc21`, the Potency in [1] was 8330 nM (active); in [2] it was 3430 nM (active); in assay [3] it was 2350 nM (active); in assay [4], 9680 nM (active); in assay [5] it was 5900 nM (active); in assay [6] it was 18700 nM (active). For the same compound, the Potency was 11800 nM (active) in assay [20]; 8330 nM (active) in [7]; 4690 nM (active) in [8]; 4140 nM (active) in [9]; 2080 nM (active) in [10]; 1040 nM (active) in [11]. For the same compound, the Potency is 2610 nM (active) in assay [12]; 2930 nM (active) in assay [13]; 7370 nM (active) in assay [14]; 14700 nM (active) in assay [15]; 1470 nM (active) in [16]; 1040 nM (active) in [17]. In addition, the Potency in assay [18] was 20800 nM (active); in assay [19], 1650 nM (active).

As for `CO[C@H]1C=CC=C(C)C(=O)NC2=CC(=O)C(NCCN(C)C)=C(C[C@@H](C)C[C@H](OC)[C@@H](O)[C@@H](C)C=C(C)[C@@H]1OC(N)=O)C2=O`, the Potency in assay [1] is 132 nM (active); in [2], 4850 nM (active); in [3] it was 132 nM (active); in [4], 385 nM (active); in assay [5] it was 52.6 nM (active); in [6], 18700 nM (active). Besides, the Potency is 5900 nM (active) in assay [7]; 590 nM (active) in assay [8]; 16500 nM (active) in assay [10]; 827 nM (active) in assay [11]; 18500 nM (active) in assay [14]; 1170 nM (active) in [16]. Moreover, the Potency entry in assay [13], in assay [15] and in assay [18] was “inactive” each time.

In the case of `COc1ccc2c3c1OC1C[C@@H](O)C=C[C@@]31CCN(C)C2` (some centres undefined), the Potency result in assay [1], in assay [2], in [3], in assay [4], in assay [6] and in [20] was “inactive” throughout. Also, the Potency result in assay [8] is “inactive”.
